# A selection: hits, their analogues and other compounds. The true share with any hit is near 0.88%.
# MBNL1 CUG block: inhibitors of human MBNL1 binding to CUG repeat RNA; TR-FRET MBNL1-His/biotin-(CUG)12 binding, 665/545 ratio; 280,000 tested, 0.036% active; Potency, µM (highest dose often 57.5 µM), without a hit: at the top dose activity change, negative = inhibition, usual class: inhibitors; Q9NR56; AID 2675; active = well fitted inhibition curve with a large enough effect in the signal ratio, with a control signal flat, not every such curve was filed as active; inconclusive = small, poorly fitted or top-dose-only effect, or effect the other way, or a change in a side signal; inactive = no such curve, though single readings can be large or run the other way; the % refers to the signal ratio; note: potency is the fitted concentration of half-maximal effect; % is set by controls: 0 for no effect and ±100 for the full control effect
#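 Inhibition of protein-RNA binding appears as loss of TR-FRET between terbium anti-His antibody on MBNL1-His and streptavidin-XL665 on biotin-(CUG)12. Activity is normalized to buffer-only and uninhibited-complex controls.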
# TRHR agonist-1: agonists of human TRH receptor | TRHR cells, calcium flux fluo-8, FDSS agonist mode | activation, % at 2 µM | 360,000 tested, 0.18% active | AID 493084; in the data active = activation above about 30%; note: 0% is about no effect
#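 TRHR-expressing cells loaded with fluo-8 calcium dye; 23 nL library compound pin-transferred, kinetic FDSS fluorescence (Ex 480/Em 530) recorded about 180 s for agonist-induced calcium release, before a 10 nM TRH EC20 addition for potentiator mode.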
# IL2 activator: activates IL-2 in a cell-based reporter assay | 360,000 tested, 0.065% active | IL-2 activation reporter assay, cell-based qHTS; stimulated with anti-CD3/CD4/CD28 beads; in transgenic mouse T cells | activation, % (series mostly up to about 46 µM); in the data active = activation above about 50%; inconclusive = mostly about 30% to 49%; note: 0% is about no effect
#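 Screening format: compound pinned onto unstimulated transgenic mouse T cells, 60 min incubation, then anti-CD3/anti-CD4/anti-CD28 bead stimulation for 18 hours at 37 degrees C, followed by EGFP and DsRed detection.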
# CBFb-RUNX1 inh: blocks binding between human CBF-beta and RUNX1; AlphaScreen CBFb-His/RUNX1-biotin binding, biochemical; Potency, µM (highest dose often 59.8 µM), for the others: top-dose activity, negative = inhibition, actives largely listed as inhibitors; 230,000 tested, under 10 active; AID 1477; note: % of control where 0% means no effect
# Target sequence (Q01196 whole entry, looked up): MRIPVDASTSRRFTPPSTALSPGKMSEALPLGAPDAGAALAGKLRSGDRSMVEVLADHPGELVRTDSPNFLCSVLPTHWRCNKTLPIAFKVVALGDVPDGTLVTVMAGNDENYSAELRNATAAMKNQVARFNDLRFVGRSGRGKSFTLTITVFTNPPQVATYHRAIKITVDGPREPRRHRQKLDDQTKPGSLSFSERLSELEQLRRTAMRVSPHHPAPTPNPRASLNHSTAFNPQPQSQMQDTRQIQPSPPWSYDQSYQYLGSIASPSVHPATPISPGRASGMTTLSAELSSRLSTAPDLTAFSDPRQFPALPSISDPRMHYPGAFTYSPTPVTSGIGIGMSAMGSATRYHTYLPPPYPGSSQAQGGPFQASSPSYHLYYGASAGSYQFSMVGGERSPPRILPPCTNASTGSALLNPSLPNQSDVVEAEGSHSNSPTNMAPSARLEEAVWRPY
# Target sequence (Q13951 whole entry, looked up): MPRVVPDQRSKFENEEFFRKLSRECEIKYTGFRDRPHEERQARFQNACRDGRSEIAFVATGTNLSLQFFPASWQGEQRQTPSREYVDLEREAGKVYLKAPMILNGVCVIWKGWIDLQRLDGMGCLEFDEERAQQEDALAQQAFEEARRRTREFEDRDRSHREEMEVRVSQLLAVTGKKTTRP
#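 His-tagged CBF-beta and biotinylated RUNX1 (30 nM each) were premixed 20 min at room temperature, exposed to compound for 15 min, then given nickel-chelate and streptavidin AlphaScreen beads (50 ng each). After 90 min, AlphaScreen signal was read.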
# Epigenetic derep: regulators of epigenetic silencing causing reporter derepression in mouse cells. murine LDR cells, GFP reporter derepression, 30 h. Potency, µM (doses to about 53.9 µM), for inactives: at the highest dose GFP activation, most hits filed as activators. 280,000 tested, 0.2% active; note: potency is the fitted concentration of half-maximal effect; % of control where 0% means no effect; nearly all actives have a fitted effect of over 60% in size
#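 Murine LDR cells carrying a silenced, genomically integrated CMV-driven GFP reporter were exposed to compound for 30 hours at 37 C. After PBS washes, GFP-positive cells (20–120 um objects) were counted by laser-scanning microplate cytometry.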
# TRHR enhancer-1: allosterically enhances the human TRH receptor. P34981. TRHR cells, fluo-8 calcium fluorescence, EC20 TRH enhancement. enhancement, % at 2 µM. 360,000 tested, 0.66% active. AID 493056; in the data active = enhancement above about 30%; note: 0% is about no effect
#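 TRHR-expressing cells loaded with fluo-8 calcium dye were read kinetically (ex 480/em 530) during compound addition, then stimulated with an EC20 of TRH (10 nM final). Enhancement of the Gq-mediated intracellular calcium response was scored.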
# C127i cell count: changes parental c127i cell counts in epigenetic modulator counter-screen; 60 tested, 20% active; Potency, µM, for inactives: top-dose fluorescent cell count, actives largely listed as activators; shares compounds with Epigenetic derep; AID 493065; mouse c127i parental cells, fluorescent cell count, 30 h
# HCC4017 viab: epigenetic modulators: cytotoxicity in HCC4017 lung cancer cells | shares compounds with Epigenetic derep | HCC4017 NSCLC viability, CellTiter-Glo ATP luminescence, 72 h | Potency, µM (series often up to 46.1 µM), for inactives: top-dose activity change, negative = cytotoxicity, hits mostly cytotoxic | 45 tested, 30% active | AID 493071
# H358 tox: H358 cytotoxicity of epigenetic modulator hits. AID 493074. Potency, µM (highest dose often 46.1 µM), for the others: at the highest dose activity change, negative = viability loss, most hits filed as cytotoxic. shares compounds with Epigenetic derep. 45 tested, 30% active. H358 NSCLC viability, ATP luminescence, 72 h
# MBNL1 TRFRET: blocks human MBNL1 binding to CUG repeat RNA, TR-FRET validation. shares compounds with MBNL1 CUG block. 140 tested, 50% active. Potency, µM (series often up to 57.6 µM), inactives show at the top dose activity change, negative = inhibition, hits mostly inhibitors. AID 493199. TR-FRET MBNL1-His / biotin-(CUG)12 binding, 60 min
# MBNL1 AlphaScrn: blocks MBNL1 binding to (CUG)12 RNA in AlphaScreen; shares compounds with MBNL1 CUG block; AlphaScreen MBNL1-His / biotin-(CUG)12 binding; Potency, µM (series often up to 57.7 µM), for the others: top-dose activity, negative = inhibition, hits mostly inhibitors; 140 tested, 30% active
# TRHR enhancer-2: confirmation of human TRH receptor allosteric enhancers; activity change, negative = inhibition, % at 46.1 µM; TRH receptor cell assay, enhancer confirmation qHTS; shares compounds with TRHR enhancer-1; AID 493076; 970 tested, under 10 active;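 note: compound effect scored on response to added TRH at EC20 of 10 nM; 0% is about no effect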
# TRHR agonist-2: human TRH receptor agonism confirmation; shares compounds with TRHR enhancer-1; TRHR-expressing cells, agonist activation read-out; 970 tested, 8% active; Potency, µM (series often up to 46.1 µM), for inactives: top-dose activation, usual class: activators; note: potency is the fitted concentration of half-maximal effect; 0% is about no effect; nearly all actives have a fitted effect of over 75% in size
# Active calls of the source: *; ? = inconclusive; nt = not tested or not shown; [ ] = dose if it differs, or a comment. Unless noted, calls come from the whole dose curve; as a rule, active = well fitted curve in the direction sought with a large enough effect; inconclusive = small, poorly fitted or top-dose-only effect, or another doubt; inactive = no such curve, though single readings can be large; an effect the other way counts as inactive or inconclusive.
SMILES,MBNL1 CUG block,TRHR agonist-1,IL2 activator,CBFb-RUNX1 inh,Epigenetic derep,TRHR enhancer-1,TRHR enhancer-2,TRHR agonist-2,others
O=c1c2ccccc2nc(-c2ccccc2)n1-c1ccc(O)cc1,1.0%,0.1,-0.4,4.7%,0.0%,46.5*,3.9,-0.7%,
NNC(=O)c1ccc(O)cc1,nt,0.0,-0.1,-2.6%,-1.2%,46.6*,12.5,-0.7%,
Cc1ccc(-c2nc3ccccc3c(=O)n2-c2ccc(O)cc2)cc1,-2.9%,-0.5,-3.5,1.2%,-1.2%,-2.8,nt,nt,
CC(Cc1cccc(C(F)(F)F)c1)NCCCc1ccccc1 (centres undefined),nt,nt,nt,?,6.3%,nt,nt,nt,
C[C@H]1C[C@@H](C)C(=O)[C@@H]([C@H](O)CC2CC(=O)NC(=O)C2)C1,-0.6%,-0.6,-0.3,11.6%,?,-3.3,nt,nt,C127i cell count=3.0%
CC(C)[N+](=O)[O-],nt,nt,nt,0.6%[21.7 µM],nt,nt,nt,nt,
CC[C@@H]1CN2CCc3cc(OC)c(OC)cc3[C@H]2C[C@@H]1C[C@@H]1NCCc2cc(O)c(OC)cc21,nt,nt,nt,19.1%[21.7 µM],-0.3%[16.9 µM],nt,nt,nt,
CC(O)C(C)OC(=O)[C@@H]1C[C@@H]2c3cccc4c3c(cn4C(C)C)C[C@H]2N(C)C1 (some centres undefined),nt,nt,nt,?,2.4%,nt,nt,nt,MBNL1 TRFRET=?;MBNL1 AlphaScrn=-44.4%
C#CCN1C(C)=C(C(=O)CCO)[C@@H](c2cccc(-n3oo3)c2)C(C(=O)OC)=C1C,nt,nt,nt,-12.1%[21.7 µM],-0.3%,nt,nt,nt,
Cn1c(O)c(/C=C/C=Nc2ccccc2)c(=O)n(C)c1=S,?,44.6*,10.2,-6.6%,17.4%,16.6,-10.5,30.0%,
CC(C)CNP(=S)(c1ccccc1)C(C)(C)C (centres undefined),-9.4%,0.3,0.1,14.3%,0.1%,43.1*,-10.9,1.2%,
CC(C)(C)P(=O)(NCc1ccccc1)c1ccccc1 (centres undefined),2.5%,2.5,0.7,-2.7%,3.9%,4.6,nt,nt,
Cc1cccc(-n2c(O)c(/C=C/C=Nc3ccccc3)c(=O)[nH]c2=O)c1,?,18.7,19.0,-2.2%,8.3%,-1.8,nt,nt,
CN1CCN(c2ccc(N)cc2)CC1,?,0.5,-3.8,-9.7%,-1.0%,88.6*,1.8,-0.3%,
Cc1ccccc1-n1c(O)c(/C=C/C=Nc2ccccc2)c(=O)[nH]c1=O,14.7%,32.0*,7.0,-5.1%,3.9%,-1.6,?,20.6µM*,
O=C(O)[C@@H]1CSC(c2cccnc2)N1 (some centres undefined),nt,nt,nt,3.4%,-1.1%,nt,nt,nt,
N[C@@]1(C(=O)O)CC[C@H](C(=O)O)C1,nt,nt,nt,1.0%[21.7 µM],-0.4%,nt,nt,nt,
C=CCn1c(=O)/c(=C\c2ccccn2)s/c1=C(/C#N)C(=O)NCC1CCCO1 (centres undefined),10.0%,46.3*,2.6,5.5%,7.1%,-9.5,-0.8,?,
N#CN=C1SCCN1Cc1ccc(Cl)nc1,nt,nt,nt,6.3%,nt,nt,nt,nt,
CCN(CC)c1ccc2c(c1)oc(=O)c1c(Cl)cc(=O)oc12,155.9%,75.1*,-0.6,?,8.91µM*,-10.3,nt,nt,C127i cell count=31.6µM*
C=CC(=C)C,nt,nt,nt,-3.0%[21.7 µM],nt,nt,nt,nt,
COc1ccc(OC)c(N2C(=O)NC(=O)/C(=C\c3ccc([N+](=O)[O-])s3)C2=O)c1,nt,1.5,-4.1,-25.7%,?,-8.0,nt,nt,C127i cell count=6.0%;HCC4017 viab=-9.2%;H358 tox=-26.1%

# Source: PubChem
